PubChem BioAssay (NCATS)
Inconclusive results are not listed. Values without a mark were called inactive. Activity calls are given as the source filed them. Calls follow the shape of the dose curve; as a rule, active = well fitted cell-killing curve with a large enough effect; inconclusive = small, poorly fitted or top-dose-only effect, or effect the other way; inactive = no such curve, though single readings can be large or run the other way.

Assay: Quantitative High-Throughput drug screen in 47 multiple myeloma cell lines against the NCATS MIPE library collection: KMS27_JCRB cell viability assay (AID 1918970); also: nearly all actives have a fitted effect of over 30% in size
Conditions: KMS27 myeloma cells, CellTiter-Glo ATP viability, 48 h; viability (% of DMSO): at 45.8 µM (top of the series)
In short: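 KMS27_JCRB myeloma cells, 500 per well, exposed 48 h at 37 C, 5% CO2 to MIPE 4.0 compounds. Viability from ATP by CellTiter-Glo luminescence, normalized to DMSO (100%) and medium-only (0%) wells.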
Potency is read from the fitted curve at half-maximal effect.

Compound	Potency	viability (% of DMSO) [%]
CN(C)CC[C@H](CSc1ccccc1)Nc1ccc(S(=O)(=O)NC(=O)c2ccc(N3CCN(Cc4ccccc4-c4ccc(Cl)cc4)CC3)cc2)cc1[N+](=O)[O-]	0.0187 µM (active)	–
O=c1[nH]c(=O)n([C@H]2C[C@@H](O)[C@@H](CO)O2)cc1C(F)(F)F	7.43 µM (active)	–
O=C(CC12CC3CC(CC(C3)C1)C2)Nc1cccc2nc(NCCNCCO)ccc12	18.7 µM (active)	–
COc1ccc(-c2oc3c(CC=C(C)C)c(O)cc(O)c3c(=O)c2O)cc1	–	144
N#CC(c1ccnc(NCCc2cccnc2)n1)c1nc2ccccc2s1 (stereo unspecified)	7.43 µM (active)	–
CCC(C)SSc1ncc[nH]1 (stereo unspecified)	10.5 µM (active)	–
CCOC(=O)c1c(CSc2ccccc2)n(C)c2cc(Br)c(O)c(CN(C)C)c12	26.4 µM (active)	–
C[C@@H]1O[C@@H](O[C@H]2CC[C@@]3(C)[C@H](CC[C@@H]4[C@H]3C[C@@H](O)[C@]3(C)[C@@H](C5=CC(=O)OC5)CC[C@]43O)C2)C[C@H](O)[C@@H]1O[C@H]1C[C@H](O)[C@H](O[C@H]2C[C@H](O)[C@@H](O)[C@@H](C)O2)[C@H](C)O1 (stereo in doubt)	0.0959 µM (active)	–
CNC1CCC(N(Cc2cccc(-c3ccncc3)c2)C(=O)c2sc3ccccc3c2Cl)CC1 (stereo unspecified)	18.7 µM (active)	–
NS(=O)(=O)c1cc(Cl)c(Cl)c(S(N)(=O)=O)c1	–	143
CC[C@H](NC(=O)[C@H](C)NC)C(=O)N1C[C@@H](O)C[C@H]1Cc1c(-c2[nH]c3cc(F)ccc3c2C[C@H]2C[C@H](O)CN2C(=O)[C@H](CC)NC(=O)[C@H](C)NC)[nH]c2cc(F)ccc12	0.935 µM (active)	–
N#CC(c1ccc(Cl)cc1)c1c(Cl)cc(-n2ncc(=O)[nH]c2=O)cc1Cl (stereo unspecified)	5.9 µM (active)	–
CCc1cc(-c2n[nH]c(C)c2-c2ccc3c(c2)OCCO3)c(O)cc1O	5.9 µM (active)	–
Cc1cn([C@@H]2C[C@@H](O)[C@H](CO)O2)c(=O)[nH]c1=O	–	122
Cc1ccc(NC(=O)Nc2cc(C(F)(F)F)ccc2F)cc1Nc1ccc2c(c1)NC(=O)C2=Cc1ccc[nH]1	8.33 µM (active)	–
CC(C)(C)c1nc(-c2cccc(NS(=O)(=O)c3c(F)cccc3F)c2F)c(-c2ccnc(N)n2)s1	16.6 µM (active)	–
CN[C@@H](C)[C@H]1[C@H](O)C[C@@]2(C)[C@@H]3CC[C@H]4C(C)(C)[C@@H](NC)CC[C@@]45C[C@@]35CC[C@]12C	–	89.5
COC(=O)Nc1ccc(-c2nc(N3CCOCC3)c3cnn(C4CCN(C(=O)OC)CC4)c3n2)cc1	0.0833 µM (active)	–
COc1c(C)cnc(Cn2cnc3c(Cl)nc(N)nc32)c1C	0.209 µM (active)	–
C[C@@H]1C[C@H]2[C@@H]3CCC4=CC(=O)C=C[C@]4(C)[C@@]3(F)[C@@H](O)C[C@]2(C)[C@@]1(O)C(=O)CO	–	122
CC(C)n1c(C=C[C@H](O)C[C@H](O)CC(=O)O)c(-c2ccc(F)cc2)c2ccccc21	3.72 µM (active)	–
O=C1CCCC(=O)C1C(=O)c1ccc(C(F)(F)F)cc1[N+](=O)[O-]	–	110
Cc1ccc(NC(=O)c2cccc(N(C)C)c2)cc1NC(=O)c1ccc(O)cc1	1.05 µM (active)	–
C=C1[C@H](n2cnc3c(=O)[nH]c(N)nc32)C[C@H](O)[C@H]1CO	5.9 µM (active)	–
Cc1nc(NC(=O)N2CCC[C@@H]2C(N)=O)sc1-c1csc(C(C)(C)C)n1	2.35 µM (active)	–
CNC(=O)c1ccc2c(C(=Nc3cccc(CN(C)C)c3)c3ccccc3)c(O)[nH]c2c1	2.35 µM (active)	–
CNC(=O)c1cc(COc2nnc(Nc3ccc(Cl)cc3)c3ccoc23)ccn1	–	141
O=C(Nc1ccccc1)Nc1ccc(-c2ccc(C(=O)[C@H]3CCC[C@H]3C(=O)O)cc2)cc1	0.372 µM (active)	–
CCn1c(-c2nonc2N)nc2cncc(CNC3CCNCC3)c21	2.09 µM (active)	–
Cc1[nH]c(C=C2C(=O)Nc3ccc(S(=O)(=O)N(C)c4cccc(Cl)c4)cc32)c(C)c1C(=O)N1CCN(C)CC1	5.9 µM (active)	–

Assay: Quantitative High-Throughput drug screen in 47 multiple myeloma cell lines against the NCATS MIPE library collection: KMS12BM_JCRB cell viability assay (AID 1918971); also: nearly all actives have a fitted effect of over 35% in size
Conditions: KMS12BM myeloma viability, CellTiter-Glo ATP, 48 h; series mostly up to 45.8 µM; viability, % of DMSO: at the top concentration
In short: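 Myeloma cell lines, 500 cells per well, exposed to MIPE 4.0 library compounds for 48 h at 37C, 5% CO2. Viability from ATP by CellTiter-Glo luminescence; normalised to DMSO (100%) and media-only (0%) wells.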

Compound	Potency	viability, % of DMSO
CN(C)CC[C@H](CSc1ccccc1)Nc1ccc(S(=O)(=O)NC(=O)c2ccc(N3CCN(Cc4ccccc4-c4ccc(Cl)cc4)CC3)cc2)cc1[N+](=O)[O-]	0.187 µM (active)	–
O=c1[nH]c(=O)n([C@H]2C[C@@H](O)[C@@H](CO)O2)cc1C(F)(F)F	8.33 µM (active)	–
CCOC(=O)N1CCN([N+]([O-])=NOc2cc(ON=[N+]([O-])N3CCN(C(=O)OCC)CC3)c([N+](=O)[O-])cc2[N+](=O)[O-])CC1	5.26 µM (active)	–
O=C(CC12CC3CC(CC(C3)C1)C2)Nc1cccc2nc(NCCNCCO)ccc12	18.7 µM (active)	–
CN[C@@H]1CN(c2ccc3c(=O)c(C(=O)O)cn(-c4nccs4)c3n2)C[C@@H]1OC	0.645 µM (active)	–
CCC(C)SSc1ncc[nH]1 (stereo unspecified)	13.2 µM (active)	–
CCOC(=O)c1c(CSc2ccccc2)n(C)c2cc(Br)c(O)c(CN(C)C)c12	18.7 µM (active)	–
C[C@@H]1O[C@@H](O[C@H]2CC[C@@]3(C)[C@H](CC[C@@H]4[C@H]3C[C@@H](O)[C@]3(C)[C@@H](C5=CC(=O)OC5)CC[C@]43O)C2)C[C@H](O)[C@@H]1O[C@H]1C[C@H](O)[C@H](O[C@H]2C[C@H](O)[C@@H](O)[C@@H](C)O2)[C@H](C)O1 (stereo in doubt)	0.215 µM (active)	–
CNC1CCC(N(Cc2cccc(-c3ccncc3)c2)C(=O)c2sc3ccccc3c2Cl)CC1 (stereo unspecified)	18.7 µM (active)	–
CC[C@H](C)C(=O)O[C@H]1C[C@H](O)C=C2C=C[C@H](C)[C@H](CC[C@@H](O)C[C@@H](O)CC(=O)O)[C@H]21	–	123%
CC[C@H](NC(=O)[C@H](C)NC)C(=O)N1C[C@@H](O)C[C@H]1Cc1c(-c2[nH]c3cc(F)ccc3c2C[C@H]2C[C@H](O)CN2C(=O)[C@H](CC)NC(=O)[C@H](C)NC)[nH]c2cc(F)ccc12	–	155%
NC1(C(=O)N[C@@H](CCO)c2ccc(Cl)cc2)CCN(c2ncnc3[nH]ccc23)CC1	–	171%
N#CC(c1ccc(Cl)cc1)c1c(Cl)cc(-n2ncc(=O)[nH]c2=O)cc1Cl (stereo unspecified)	20.9 µM (active)	–
CCc1cc(-c2n[nH]c(C)c2-c2ccc3c(c2)OCCO3)c(O)cc1O	5.26 µM (active)	–
Cc1ccc(NC(=O)Nc2cc(C(F)(F)F)ccc2F)cc1Nc1ccc2c(c1)NC(=O)C2=Cc1ccc[nH]1	26.4 µM (active)	–
O=S(=O)(NCCNCC=Cc1ccc(Br)cc1)c1cccc2cnccc12	16.6 µM (active)	–
COC(=O)Nc1ccc(-c2nc(N3CCOCC3)c3cnn(C4CCN(C(=O)OC)CC4)c3n2)cc1	0.935 µM (active)	–
CC[C@H](C=C[C@@H](C)[C@H]1CC[C@H]2[C@@H]3CC=C4C[C@@H](O)CC[C@]4(C)[C@@H]3CC[C@]12C)C(C)C	–	102% [at 23.2 µM]
COc1c(C)cnc(Cn2cnc3c(Cl)nc(N)nc32)c1C	0.187 µM (active)	–
O=C1CCCC(=O)C1C(=O)c1ccc(C(F)(F)F)cc1[N+](=O)[O-]	0.166 µM (active)	–
Cc1ccc(NC(=O)c2cccc(N(C)C)c2)cc1NC(=O)c1ccc(O)cc1	7.43 µM (active)	–
C=C1[C@H](n2cnc3c(=O)[nH]c(N)nc32)C[C@H](O)[C@H]1CO	0.418 µM (active)	–
CNC(=O)c1ccc2c(C(=Nc3cccc(CN(C)C)c3)c3ccccc3)c(O)[nH]c2c1	–	189%
CNC(=O)c1cc(COc2nnc(Nc3ccc(Cl)cc3)c3ccoc23)ccn1	26.4 µM (active)	–
CCn1c(-c2nonc2N)nc2cncc(CNC3CCNCC3)c21	–	161%
Cc1[nH]c(C=C2C(=O)Nc3ccc(S(=O)(=O)N(C)c4cccc(Cl)c4)cc32)c(C)c1C(=O)N1CCN(C)CC1	26.4 µM (active)	–
